Test results from PubChem BioAssay.

Assays:
[1] = biological target: Tumor necrosis factor receptor superfamily member 10B (Homo sapiens) (UniProt O14763); test: caspase-8 TRAIL sensitization, hit retest, confirmation, cell-based, NB7+caspase-8, with/without TRAIL, luminescence panel (AID 651596); conditions: NB7 neuroblastoma + caspase-8, TRAIL sensitization, luminescence viability, with TRAIL, mean of runs, at 10 µM, stronger effect = higher value
[2] = as above; conditions: NB7 neuroblastoma + caspase-8, without TRAIL, luminescence viability, without TRAIL, mean of runs, at 10 µM

Chain of Tumor necrosis factor receptor superfamily member 10B (Homo sapiens) (O14763 whole entry, looked up): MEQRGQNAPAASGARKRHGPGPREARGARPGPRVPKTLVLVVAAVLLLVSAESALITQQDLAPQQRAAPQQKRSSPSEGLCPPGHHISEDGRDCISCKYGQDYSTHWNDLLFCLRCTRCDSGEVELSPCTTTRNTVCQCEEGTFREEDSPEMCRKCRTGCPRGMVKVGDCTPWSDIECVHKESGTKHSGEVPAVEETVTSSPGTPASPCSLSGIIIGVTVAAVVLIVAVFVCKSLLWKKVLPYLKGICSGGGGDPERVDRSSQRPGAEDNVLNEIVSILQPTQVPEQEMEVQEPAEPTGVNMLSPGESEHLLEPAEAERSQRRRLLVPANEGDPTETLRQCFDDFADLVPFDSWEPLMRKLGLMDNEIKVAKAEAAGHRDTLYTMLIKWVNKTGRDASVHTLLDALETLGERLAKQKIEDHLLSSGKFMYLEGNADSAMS

Structure (SMILES) | activity [1] [%] | activity [2] [%]
C/C(=N\NC(=O)COc1ccc(C(C)(C)C)cc1)c1cc2ccccc2o1 | 89.2 | 84.2
CCC(C(=O)O/N=C(\N)c1ccc(C)cc1)c1ccccc1 (stereo not drawn) | 65.2 | 77.5
C=CCOn1c(C)c(C(C)=O)c2c3no[n+]([O-])c3ccc21 | 53.5 | 64.2
COc1ccc2nc(NC(=O)c3ccc([N+](=O)[O-])o3)sc2c1 | 37.6 | 77.8
C/C(=N\Nc1nc2ccccc2[nH]1)c1ccc(N2CCOCC2)cc1 | 80.9 | 74.9
O=C(CSc1ncnc2nc[nH]c12)c1ccc(Cl)cc1 | 57.6 | 66
CC(=O)Nc1sc2c(c1-c1nc3ccccc3s1)CN(C(C)C)CC2 | 38 | 73.8
O=C(Nc1ccc2[nH]ccc2c1)c1ccccc1 | 81.1 | 75.3
CN(C(=O)c1ccccc1)c1nc2ccccc2s1 | 84.3 | 72.3
CCN(CC)c1ccc(NC(=O)c2ccco2)cc1 | 53.6 | 50.3
Cc1ccc(-n2cc(C(=O)c3ccccc3O)cn2)cc1 | 52 | 38.6
CN(C)CCNC(=O)c1cc2c(s1)-c1ccc(Cl)cc1SC2 | 99 | 99.5
O=C(NC1CC1)C1CCN(S(=O)(=O)c2ccc(Cl)c([N+](=O)[O-])c2)CC1 | 65.2 | 88.2
O=C(NC1CCCCC1)c1n[nH]c2c1CCCCC2 | 82.1 | 80.8
CN=c1scc(-c2ccccc2F)n1/N=C(\C)c1cccnc1 | 54.9 | 51.2
COc1ccc2sc(NC(=O)c3ccco3)nc2c1 | 68.9 | 74.8
O=C(Cn1ncc(Cl)c(Cl)c1=O)c1ccc(Cl)cc1 | 99.7 | 99.6
O=C1C(=C(I)I)c2ccccc2-c2ccccc21 | 38 | 99.6
COc1cc(NCCCCC(C)N)c2nccc(C)c2c1 (stereo not drawn) | 38 | 45.6
O=C(/C=C/Nc1ccccc1)c1ccccc1 | 63.1 | 44.8
O=c1[nH]c(Nc2nc3ccccc3o2)nc2c1CCCC2 | 79.8 | 57
CCOc1ccc(C(=O)O/N=C(\N)c2ccccn2)cc1OCC | 82.3 | 88.9

Structure (SMILES) | activity [1] [%] | activity [2] [%]
COc1cccc2sc3ccc(C#CC4(O)CCCCC4)cc3c(=O)c12 | 46.1 | 45.8
NC(=O)c1ccsc1NC(=O)c1ccc(N2CCCC2=O)cc1 | 87.3 | 85.7
Cc1cc(N/N=C/c2ccccc2Cl)nc(NCc2ccccc2)n1 | 37.5 | 34.1
CCOC(=O)c1sc2nc(-c3ccccc3)ccc2c1N | 76.1 | 66.1
Fc1ccc(/C=N/Nc2nc(-c3cccnc3)nc3ccccc23)cc1 | 50.8 | 19.2
O=C(/C=C\Nc1ccccn1)c1ccc(Cl)cc1 | 77.2 | 63.3
O=C(N/N=C1\CCc2ccccc21)c1ccccc1O | 53.7 | 62.4
Cc1noc(N)c1C(=O)Nc1ccc(C(C)(C)C)cc1 | 46.1 | 48.9
COc1cc(SC)ccc1C(=O)NNC(=O)c1cc(C)oc1C | 71.4 | 70.8
Cc1cc(C)cc(NC(=O)/C(C#N)=C/c2cn(CC(=O)NCc3ccco3)c3ccccc23)c1 | 62.1 | 77.7
O=C(NO)c1cc(OCC(F)(F)F)ccc1OCC(F)(F)F | 51.1 | 71.4
C#Cc1ccc([C@@H]2C=C(C(=O)Nc3ccccc3)O[C@H](OCC)[C@H]2CCCO)cc1 | 90.8 | 91.5
CC(C)(C)OC(=O)NCCCC[C@H](NC(=O)c1[nH]cnc1C(=O)Nc1ccccc1)C(=O)OC(C)(C)C | 74.2 | 58.6
CCOc1ccc(-n2c(SCC(N)=O)nc3c([nH]c4ccccc43)c2=O)cc1 | 59.4 | 56.5
O=C(Nc1cc(S(=O)(=O)N2CCOCC2)ccc1N1CCOCC1)c1ccc([N+](=O)[O-])s1 | 39.1 | 41.4
CN(NC(=O)C(C)(C)C)c1nc(-c2ccccc2)nnc1C(F)(F)F | 43.9 | 55.6
COc1ccc(-c2nnc(NC(=O)c3ccco3)s2)cc1 | 55.4 | 60.6
O=C(N/N=C/C=C/c1ccccc1)c1cc2c(ccc3ccccc32)o1 | 62.1 | 56.4
FC(F)(F)c1cccc(CC2CN(Cc3ccccc3)Cc3ccccc3N2c2cc(Cl)cc(Cl)c2)c1 (stereo not drawn) | 1.05 | -5.7
CCCc1c(C(=O)N/N=C/C=C/c2ccccc2)nnn1-c1nonc1N | 47.5 | 50.4
CN(C)CCCn1cnc2c(c1=N)C(c1ccccc1)c1ccc3ccccc3c1O2 (stereo not drawn) | 88.5 | 93.6
O=C(N/N=C/c1cccc([N+](=O)[O-])c1)c1ccc2c(c1)OCCO2 | 73.3 | 61.3
